Experimental findings from PubChem BioAssay (EPA / NIEHS) are described below.

Usually AC50 stands for the concentration at which the activity in the assay is half-maximal.

The structures appear in SMILES notation. Activity calls are given as the source filed them. Rule for the calls: active = hit-call score of the fitted dose curve at least 0.9, where 1 is the maximum; inactive = score below 0.9.

Read-out in this assay: Pyruvate Dehydrogenase Kinase 4 (PDK4), PDK4 (gene 5166)
Briefly: LTEA_HepaRG_PDK4: Life Technologies and Expression Analysis (LTEA) Assay for Pyruvate Dehydrogenase Kinase 4 (PDK4) using HepaRG (AID 2283525). As to conditions: mRNA level, 48 h; actives raise or lower the signal. How it is done: LTEA_HepaRG is a cell based, multiplexed-readout assay that uses HepaRG, a human liver cell line, with measurements taken at 48 hours after chemical dosing on a 96-well plate.LTEA_HepaRG_PDK4 is one of 102 assay component(s) measured in the LTEA HepaRG cell culture assay. It is a marker of Diseases associated with PDK4 including Platelet Glycoprotein Iv Deficiency and Diabetes Mellitus, Noninsulin-Dependent.Data from the assay component LTEA_HepaRG_PDK4 was analyzed into 1 endpoint. This assay endpoint, LTEA_HepaRG_PDK4, was analyzed with bidirectional fitting relative to DMSO as the negative control and baseline of activity. Using a type of inducible reporter, measures of mRNA induction for gain or loss-of-signal activity can be used to understand regulation of transcription factor activity. To generalize the intended target to other relatable targets, this assay endpoint is annotated to the kinase intended target family, where the subfamily is serine/threonine kinase.
A total of 1060 chemcials from the ToxCast library were tested in eight-point concentration-response experiments. Cell culture and cytotoxicity assays were conducted at Thermo Fisher Scientific's Custom Services facility (Madison, WI). A single lot of human HepaRG cells (Thermo Fisher Scientific, Frederick, MD) was used for the cell culture experiments. 96-well format collagen type I coated plates of human HepaRG cells were prepared using established methods. Briefly, cryopreserved HepaRG cells were thawed, plated at a density of approximately 100,000 cells/well in HepaRG Thaw, Plate, and General Purpose media (HPRG770, Thermo Fisher Scientific), and incubated for 48 hours. 0.5% DMSO was selected as vehicle control to balance the requisite need of DMSO in HepaRG cultures to maintain differentiation (for example, baseline metabolism, proportions of hepatocytes vs. cholangiocytes), while enabling further hepatic receptor pathway activation (for example, PXR and CAR) in response to chemical exposure. 48 hours after plating, the culture medium was replaced with HepaRG Serum-Free Incudtion Media. Cells were exposed to each test chemical in duplicate and maintained in CO2 incubators for another 48 hours. Chemical plates were thawed to room temperature and 200x concentrations of treatment groups were prepared. 8-point conentration-reponse curves were made with the highest exposure at 100 uM, followed by half-log dilutions, all in 0.5% DMSO. Each test plate contained variouse controls, induction positive controls (1mM phenobarbital), cytotoxicity positive controls ([…] aflatoxin B1), vehicle controls (0.5% DMSO), and total lysis controls (0.5% DMSO). Cell morphology images were taken using an Essen IncuCyte FLR automated microscope, with six 96-well plates imaged in about 24 minutes. Images were captured and exported and JPEG files. Spent culture media was transfered to black-well plates for the LDH assay, and remaining media was sorted at -80 C for later use. Cells were treated with RLT buffer and frozen until shipped for gene expression analysis. Total RNA was isolated from the cell suspension in 75 uL of Buffer RLT (Qiagen, Germantown, MD 20874) by Quintiles/Expression Analysis (Durham, NC) using a custom isolation procedure. Total RNA from each plate well was transferred to a preamplification plate. Fluidigm's 96.96 Dynamic ArrayTM (Fluidigm, Amsterdam, the Netherlands) technology was used for gene expression analyses by quantitative reverse transcription polymerase chain reaction (qRT-PCR, performed by Quintiles/Expression Analysis, Durham, NC)89. Standard TaqManTM Assays (Applied Biosystems/ThermoFisher Scientific, Foster City, CA) were used to assess the expression of 93 genes selected based on their selectivity and sensitivity to important hepatic receptors known to be modulated by environmental chemicals; importance in human hepatocyte functionality; and hepatotoxicity. […]
Regarding `CCCc1ccccc1`, the result was inactive.

On to `CCCCCOC(C)=O`, for which the call was inactive.

With `Nc1ccn([C@@H]2O[C@H](CO)[C@@H](O)[C@@H]2O)c(=O)n1`, the call was inactive.

As to `NC(=O)NN=Cc1ccc([N+](=O)[O-])o1`, the call was inactive.

Take `Cc1ccc(S(=O)(=O)NC(=O)NN2CCCCCC2)cc1`: the compound was classed as inactive.

On to `C=CCc1cc(S(=O)(=O)c2ccc(O)c(CC=C)c2)ccc1O`, for which the AC50 is 81.1 µM (active).

Turning to `O=c1[nH]cnc2c1ncn2[C@H]1CC[C@@H](CO)O1`, the call was inactive.

Consider `O=S(=O)(O)c1ccc(N=Nc2c(O)ccc3cc(S(=O)(=O)O)ccc23)cc1`, for which the result was inactive.

Take `NC(=O)N(O)[C@@H]1COc2cc(OCc3ccccc3)ccc21`: the compound was classed as inactive.

Turning to `CCCCCCOC(=O)CC(CC(=O)OCCCCCC)(OC(=O)CCC)C(=O)OCCCCCC`, the compound was classed as inactive.

Consider `O=C(O)c1cccc(C(=O)O)c1`, for which the result was inactive.

Consider `CCCCCCCCCCCCCCO`, for which the result was inactive.

On to `C[C@@H](Oc1ccc(CNC(=O)c2cccnc2Oc2ccc3c(c2)OCO3)c(F)c1)C(=O)O`, for which the AC50 was 50 µM (active).

For the compound `CCCCN1C(=O)[C@@H]([C@H](O)C2CCCCC2)NC(=O)C12CCN(Cc1ccc(Oc3ccc(C(=O)O)cc3)cc1)CC2`, the AC50 was 2.61 µM (active).

Consider `O=C(O)[C@H](O)[C@@H](O)C(=O)O`, for which the result was inactive.

Regarding `CCn1nc(C)c2c1C(=O)NCC(c1ccc(O)cc1)=N2`, the compound was classed as inactive.

For the compound `Cn1cc[nH]c1=S`, the compound was called inactive.

Regarding `COc1cc2c(c(OC)c1OC)-c1ccc(OC)c(=O)cc1[C@@H](NC(C)=O)CC2`, the AC50 was 0.0626 µM (active).

`CCCOc1ccc(S(=O)(=O)N2CCN(CC)CC2)cc1-c1nc2c(CC)n(Cc3ccccn3)nc2c(=O)[nH]1`: the AC50 was 31.3 µM (active).

On to `CC[C@H](C)C(=O)O[C@H]1C[C@H](O)C=C2C=C[C@H](C)[C@H](CC[C@@H](O)C[C@@H](O)CC(=O)O)[C@H]21`, for which the result was inactive.

Take `O=C1CN(N=Cc2ccc([N+](=O)[O-])o2)C(=O)N1`: the AC50 is 57.6 µM (active).

`CCCCOC(=O)c1ccccc1`: the compound was classed as inactive.

`CCCCCCCCCCCCCCCCOS(=O)(=O)O`: the AC50 is 10.8 µM (active).

For `OC[C@H]1O[C@@H]2O[C@H]3[C@H](O)[C@@H](O)[C@@H](O[C@H]4[C@H](O)[C@@H](O)[C@@H](O[C@H]5[C@H](O)[C@@H](O)[C@@H](O[C@H]6[C@H](O)[C@@H](O)[C@@H](O[C@H]7[C@H](O)[C@@H](O)[C@@H](O[C@H]1[C@H](O)[C@H]2O)O[C@@H]7CO)O[C@@H]6CO)O[C@@H]5CO)O[C@@H]4CO)O[C@@H]3CO`, the compound was called inactive.

On to `CC(C)CCCCCCOC(=O)C1CCCCC1C(=O)OCCCCCCC(C)C` (stereo not given), for which the compound was classed as inactive.

`OC[C@H]1O[C@@](CO)(O[C@H]2O[C@H](CO)[C@@H](O)[C@H](O)[C@H]2O)[C@@H](O)[C@@H]1O`: the compound was classed as inactive.

Turning to `C[C@]12C=CC(=O)C=C1CC[C@H]1[C@@H]3C[C@@H](O)[C@](O)(C(=O)CO)[C@@]3(C)C[C@H](O)[C@@]12F`, the outcome was inactive.

In the case of `OC(CCl)CCl`, the outcome was inactive.

For `CCCCCCCC1CCC(=O)O1` (stereo not given), the compound was classed as inactive.

Turning to `Cc1nccn1-c1ccc(Sc2cccc(C3(C(N)=O)CCOCC3)c2)cc1`, the compound was called inactive.

Consider `CCCCCCCCCC`, for which the outcome was inactive.

`CC(C)c1nnc2ccc(-c3ocnc3-c3cc(F)ccc3F)cn12`: the compound was called inactive.

For `OCCNCCO`, the AC50 is 50 µM (active).

Take `NNC(=O)c1ccncc1`: the result was inactive.

Turning to `CNC(C)=O`, the compound was called inactive.

For the compound `O=C(O)c1ccc2c(c1)nc(C(=O)NC1CCN(C3CC3)CC1)n2Cc1cc(-c2ccc(Cl)s2)on1`, the result was inactive.

Take `c1ccc(C(O[C@@H]2CCCN(CCc3ccc4c(c3)OCO4)C2)c2ccccc2)cc1`: the AC50 was 73.5 µM (active).

On to `COc1cc(C(C)C)c2c(c1)S(=O)(=O)N(COc1cc(=O)n3cccc(OCCN4CCCCC4)c3n1)C2=O`, for which the result was inactive.

With `OCC(CO)(CO)CO`, the compound was called inactive.

On to `COS(C)(=O)=O`, for which the outcome was inactive.
